Consider 37 targets from the supplement of paper PMC10849652.

About 7,900 targets were measured; listed, in parts, are those with a hit and a random draw of the rest. About 0.6% of all pairs of compound and target were hits. Unmarked numbers belong to inactive results.

Chain of UniProt Q9UDY2 (Q9UDY2 whole entry, looked up): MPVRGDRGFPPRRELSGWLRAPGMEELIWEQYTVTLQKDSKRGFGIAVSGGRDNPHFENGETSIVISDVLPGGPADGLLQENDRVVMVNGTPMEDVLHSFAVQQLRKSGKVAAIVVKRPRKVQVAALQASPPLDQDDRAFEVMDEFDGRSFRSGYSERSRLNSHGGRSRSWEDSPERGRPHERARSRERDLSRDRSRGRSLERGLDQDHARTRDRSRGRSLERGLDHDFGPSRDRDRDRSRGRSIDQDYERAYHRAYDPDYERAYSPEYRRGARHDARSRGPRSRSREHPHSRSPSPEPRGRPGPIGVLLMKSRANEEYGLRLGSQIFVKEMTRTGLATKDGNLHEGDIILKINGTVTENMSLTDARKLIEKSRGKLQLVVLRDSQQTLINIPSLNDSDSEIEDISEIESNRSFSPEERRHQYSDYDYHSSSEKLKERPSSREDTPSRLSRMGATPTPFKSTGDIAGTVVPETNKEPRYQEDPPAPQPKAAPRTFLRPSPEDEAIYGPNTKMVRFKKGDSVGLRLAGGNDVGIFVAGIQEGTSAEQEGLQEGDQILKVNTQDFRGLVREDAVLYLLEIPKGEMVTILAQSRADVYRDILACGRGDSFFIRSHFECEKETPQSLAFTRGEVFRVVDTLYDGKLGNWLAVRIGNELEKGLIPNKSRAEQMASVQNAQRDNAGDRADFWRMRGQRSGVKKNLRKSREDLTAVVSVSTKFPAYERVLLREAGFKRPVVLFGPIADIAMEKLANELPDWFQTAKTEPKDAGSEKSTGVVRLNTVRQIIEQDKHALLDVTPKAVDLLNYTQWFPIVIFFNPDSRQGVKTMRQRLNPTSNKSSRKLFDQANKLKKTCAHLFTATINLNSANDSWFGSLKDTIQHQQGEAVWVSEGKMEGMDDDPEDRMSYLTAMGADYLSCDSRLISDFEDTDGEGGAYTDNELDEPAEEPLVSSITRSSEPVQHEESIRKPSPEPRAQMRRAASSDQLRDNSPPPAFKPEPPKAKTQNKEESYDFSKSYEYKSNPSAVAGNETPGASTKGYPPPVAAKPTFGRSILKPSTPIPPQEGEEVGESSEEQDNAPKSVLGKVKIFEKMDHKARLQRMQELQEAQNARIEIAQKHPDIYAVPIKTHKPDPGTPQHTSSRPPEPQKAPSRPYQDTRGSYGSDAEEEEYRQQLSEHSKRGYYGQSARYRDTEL
Chain of UniProt P05455 (P05455 whole entry, looked up): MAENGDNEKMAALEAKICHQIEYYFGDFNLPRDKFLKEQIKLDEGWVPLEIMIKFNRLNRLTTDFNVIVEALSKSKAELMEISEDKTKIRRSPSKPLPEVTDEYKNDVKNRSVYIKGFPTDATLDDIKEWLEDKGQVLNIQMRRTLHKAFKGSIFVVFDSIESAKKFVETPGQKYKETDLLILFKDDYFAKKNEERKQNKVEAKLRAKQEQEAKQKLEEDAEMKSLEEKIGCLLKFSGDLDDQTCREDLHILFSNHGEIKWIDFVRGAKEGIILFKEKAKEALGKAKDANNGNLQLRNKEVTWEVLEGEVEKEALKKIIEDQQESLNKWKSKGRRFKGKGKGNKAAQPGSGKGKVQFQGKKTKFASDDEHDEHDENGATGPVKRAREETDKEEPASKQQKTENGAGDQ
Chain of UniProt P12931 (P12931 whole entry, looked up): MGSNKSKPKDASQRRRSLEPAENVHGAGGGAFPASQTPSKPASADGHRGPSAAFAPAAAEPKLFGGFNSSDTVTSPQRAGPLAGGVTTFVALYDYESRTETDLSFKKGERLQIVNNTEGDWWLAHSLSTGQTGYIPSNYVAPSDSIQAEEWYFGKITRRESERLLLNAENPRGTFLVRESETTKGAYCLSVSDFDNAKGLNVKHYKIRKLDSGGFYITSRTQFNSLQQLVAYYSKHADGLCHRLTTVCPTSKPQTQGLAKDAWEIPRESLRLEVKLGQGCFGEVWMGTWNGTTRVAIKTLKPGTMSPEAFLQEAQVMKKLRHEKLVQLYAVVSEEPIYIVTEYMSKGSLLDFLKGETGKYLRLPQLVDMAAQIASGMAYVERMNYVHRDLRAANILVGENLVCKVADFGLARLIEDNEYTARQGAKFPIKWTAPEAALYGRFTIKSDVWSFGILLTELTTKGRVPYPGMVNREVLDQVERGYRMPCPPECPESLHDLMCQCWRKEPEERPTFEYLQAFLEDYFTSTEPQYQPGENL
Chain of UniProt Q9UBP0 (Q9UBP0 whole entry, looked up): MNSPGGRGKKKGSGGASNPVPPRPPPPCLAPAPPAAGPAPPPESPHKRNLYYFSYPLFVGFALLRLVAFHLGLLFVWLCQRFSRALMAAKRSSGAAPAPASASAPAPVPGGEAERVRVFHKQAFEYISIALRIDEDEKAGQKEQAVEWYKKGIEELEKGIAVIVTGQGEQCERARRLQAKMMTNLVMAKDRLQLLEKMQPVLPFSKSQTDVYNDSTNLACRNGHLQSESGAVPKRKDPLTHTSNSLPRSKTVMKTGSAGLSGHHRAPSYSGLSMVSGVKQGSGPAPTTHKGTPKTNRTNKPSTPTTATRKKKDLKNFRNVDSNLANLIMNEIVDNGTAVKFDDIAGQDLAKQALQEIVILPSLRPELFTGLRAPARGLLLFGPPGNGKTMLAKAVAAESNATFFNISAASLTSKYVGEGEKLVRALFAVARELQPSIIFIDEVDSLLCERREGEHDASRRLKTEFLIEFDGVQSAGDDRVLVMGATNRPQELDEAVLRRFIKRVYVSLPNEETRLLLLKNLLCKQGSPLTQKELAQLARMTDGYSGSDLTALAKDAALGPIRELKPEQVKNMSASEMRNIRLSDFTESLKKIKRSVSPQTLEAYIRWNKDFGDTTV
Chain of UniProt Q5T5C0 (Q5T5C0 whole entry, looked up): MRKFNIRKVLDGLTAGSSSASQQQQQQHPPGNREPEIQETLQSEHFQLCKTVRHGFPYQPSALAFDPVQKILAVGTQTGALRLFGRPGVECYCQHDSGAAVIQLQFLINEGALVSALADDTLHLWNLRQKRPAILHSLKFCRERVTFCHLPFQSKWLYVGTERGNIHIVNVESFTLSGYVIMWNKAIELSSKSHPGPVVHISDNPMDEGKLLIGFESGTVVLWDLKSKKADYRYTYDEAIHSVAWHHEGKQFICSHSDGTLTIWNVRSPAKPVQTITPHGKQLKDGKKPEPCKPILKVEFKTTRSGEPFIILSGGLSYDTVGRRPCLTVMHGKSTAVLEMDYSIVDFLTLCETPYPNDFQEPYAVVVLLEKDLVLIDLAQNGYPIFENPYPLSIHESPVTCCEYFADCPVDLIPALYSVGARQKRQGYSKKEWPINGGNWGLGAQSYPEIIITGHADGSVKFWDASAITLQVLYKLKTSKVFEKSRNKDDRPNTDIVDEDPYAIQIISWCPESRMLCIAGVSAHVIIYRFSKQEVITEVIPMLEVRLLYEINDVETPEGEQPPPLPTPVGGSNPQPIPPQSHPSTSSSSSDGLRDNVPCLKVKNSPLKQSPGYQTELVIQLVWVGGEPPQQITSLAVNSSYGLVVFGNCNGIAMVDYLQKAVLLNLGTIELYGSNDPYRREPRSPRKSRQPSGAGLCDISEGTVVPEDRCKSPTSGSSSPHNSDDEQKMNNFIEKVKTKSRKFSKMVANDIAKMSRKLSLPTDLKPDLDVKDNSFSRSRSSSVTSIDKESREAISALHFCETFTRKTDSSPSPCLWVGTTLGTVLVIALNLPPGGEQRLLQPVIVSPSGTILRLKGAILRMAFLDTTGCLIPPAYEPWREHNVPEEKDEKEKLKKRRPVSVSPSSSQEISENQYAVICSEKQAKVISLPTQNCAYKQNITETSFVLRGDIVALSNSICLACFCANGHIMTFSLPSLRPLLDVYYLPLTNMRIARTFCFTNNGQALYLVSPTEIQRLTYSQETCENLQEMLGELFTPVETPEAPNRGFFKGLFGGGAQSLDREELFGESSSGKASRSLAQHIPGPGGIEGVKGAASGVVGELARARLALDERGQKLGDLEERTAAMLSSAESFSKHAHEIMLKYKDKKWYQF
Chain of UniProt P62072 (P62072 whole entry, looked up): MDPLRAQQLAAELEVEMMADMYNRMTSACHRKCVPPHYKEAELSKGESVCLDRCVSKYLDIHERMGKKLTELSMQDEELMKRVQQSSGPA
Chain of UniProt Q15582 (Q15582 whole entry, looked up): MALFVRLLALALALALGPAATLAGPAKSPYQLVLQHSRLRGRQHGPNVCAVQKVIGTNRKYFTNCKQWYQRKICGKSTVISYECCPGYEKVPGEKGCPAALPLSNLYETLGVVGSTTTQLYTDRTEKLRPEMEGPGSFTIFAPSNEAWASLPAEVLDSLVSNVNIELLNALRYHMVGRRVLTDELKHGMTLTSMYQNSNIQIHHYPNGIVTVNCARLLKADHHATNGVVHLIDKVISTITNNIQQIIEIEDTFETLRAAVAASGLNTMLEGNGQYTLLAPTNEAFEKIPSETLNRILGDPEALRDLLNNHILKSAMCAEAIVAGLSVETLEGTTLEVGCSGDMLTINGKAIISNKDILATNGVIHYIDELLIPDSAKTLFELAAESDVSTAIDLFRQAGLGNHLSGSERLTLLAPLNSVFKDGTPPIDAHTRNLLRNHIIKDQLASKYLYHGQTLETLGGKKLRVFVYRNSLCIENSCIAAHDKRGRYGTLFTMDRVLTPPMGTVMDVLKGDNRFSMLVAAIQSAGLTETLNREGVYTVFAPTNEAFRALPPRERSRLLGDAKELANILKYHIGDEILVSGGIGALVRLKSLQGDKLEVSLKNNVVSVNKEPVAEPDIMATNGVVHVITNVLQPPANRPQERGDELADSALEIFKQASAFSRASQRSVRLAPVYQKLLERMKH
Chain of UniProt Q5JUR7 (Q5JUR7 whole entry, looked up): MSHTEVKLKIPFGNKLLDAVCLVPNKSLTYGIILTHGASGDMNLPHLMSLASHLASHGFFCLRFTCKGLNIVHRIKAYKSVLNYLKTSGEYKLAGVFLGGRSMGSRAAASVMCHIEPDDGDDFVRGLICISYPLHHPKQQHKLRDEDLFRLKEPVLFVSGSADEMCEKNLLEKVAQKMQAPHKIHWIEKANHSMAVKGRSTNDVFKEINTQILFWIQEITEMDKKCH

Compound in the first assay: CC1=C2C(=CC=C1)N=C(N(C2=O)C3=CC=CC=C3C)CN4C=NC5=C(N=CN=C54)N
Briefly: log2 fold change, soluble protein after heating vs DMSO (PISA); higher = thermal stabilisation; K562 cells, 10 uM, 30 min; active = over 0.2 and 3.5 SD of the protein, either way, in both replicates (recomputed). In outline: (§1)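 Quantification of soluble protein used TMTpro 16plex LC-MS/MS, with channel sums equalised. Samples were the supernatant after 21,000xg for 90 min of pooled aliquots from K562 cells (2×10^6 cells/mL) treated with 10 μM compound for 30 min, heated for 3 min over 48°C-58°C, and extracted in PBS with 0.5% NP-40 at 4°C. Values, from duplicates, describe thermal stability against control samples on a log2 fold-change scale.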
For the target STX17 (UniProt P56962), the log2 fold change was 0.029.

TJP2 isoform 7 (UniProt Q9UDY2): the log2 fold change was 0.081.

As to SNX9 (UniProt Q9Y5X1), the log2 fold change is 0.048.

Take SRC isoform 2 (UniProt P12931): the log2 fold change is 0.125.

For SUOX (UniProt P51687), the log2 fold change is 0.096.

Regarding SSX2 (UniProt Q16385), the log2 fold change is 0.038.

Turning to SRPRB (UniProt Q9Y5M8), the log2 fold change is 0.034.

In the case of TIMM10 (UniProt P62072), the log2 fold change is 0.042.

For the target THYN1 (UniProt Q9P016), the log2 fold change is 0.043.

With TGFBI (UniProt Q15582), the log2 fold change was 0.019.

Consider SLC27A4 (UniProt Q6P1M0), for which the log2 fold change was 0.037.

On to TBP (UniProt P20226), for which the log2 fold change is -0.158.

Regarding SPAG9 isoform 4 (UniProt O60271), the log2 fold change is -0.048.

Take TAMM41 isoform 3 (UniProt Q96BW9): the log2 fold change is 0.09.

In the case of THADA (UniProt Q6YHU6), the log2 fold change was 0.011.

In the case of ST6GAL1 (UniProt P15907), the log2 fold change is 0.033.

Consider TFAM (UniProt Q00059), for which the log2 fold change is -0.018.

Regarding TARBP1 (UniProt Q13395), the log2 fold change was 0.081.

As for SPAST (UniProt Q9UBP0), the log2 fold change was 0.117.

SLC27A2 (UniProt O14975): the log2 fold change is 0.141.

TEX30 (UniProt Q5JUR7): the log2 fold change was 0.235.

Take STIM1 (UniProt Q13586): the log2 fold change was 0.008.

Take SNRPB2 (UniProt P08579): the log2 fold change is -0.044.

SRSF4 (UniProt Q08170): the log2 fold change is -0.124.

As to SPCS2 (UniProt Q15005), the log2 fold change was -0.034.

Turning to SMG1 (UniProt Q96Q15), the log2 fold change was -0.004.

Regarding SREK1 isoform 2 (UniProt Q8WXA9), the log2 fold change was -0.039.

For SYNE2 isoform 2 (UniProt Q8WXH0), the log2 fold change was 0.209.

Turning to SULT1A1 (UniProt P50225), the log2 fold change is -0.021.

SSRP1 (UniProt Q08945): the log2 fold change was 0.087.

For SLC4A2 (UniProt P04920), the log2 fold change was 0.019.

With SRSF7 (UniProt Q16629), the log2 fold change was -0.093.

As for STARD7 (UniProt Q9NQZ5), the log2 fold change is 0.145.

As to STXBP5 (UniProt Q5T5C0), the log2 fold change is 0.15.

In the case of SLC25A4 (UniProt P12235), the log2 fold change was 0.062.

As to STARD3NL (UniProt O95772), the log2 fold change was 0.142.

Turning to SSB (UniProt P05455), the log2 fold change is 0.014.

Compound in the next assay: Cc1sc2c(c1C)C(c1ccc(Cl)cc1)=N[C@@H](CC(=O)OC(C)(C)C)c1nnc(C)n1-2
The assay is described as above. In outline:
as §1
As to STX17 (UniProt P56962), the log2 fold change is 0.004.

As to TJP2 isoform 7 (UniProt Q9UDY2), the log2 fold change is 0.04.

Take SNX9 (UniProt Q9Y5X1): the log2 fold change was 0.002.

Consider SRC isoform 2 (UniProt P12931), for which the log2 fold change is 0.042.

Consider SUOX (UniProt P51687), for which the log2 fold change was -0.011.

Turning to SSX2 (UniProt Q16385), the log2 fold change is -0.021.

For SRPRB (UniProt Q9Y5M8), the log2 fold change is -0.017.

As for TIMM10 (UniProt P62072), the log2 fold change is -0.033.

As for THYN1 (UniProt Q9P016), the log2 fold change is 0.01.

Take TGFBI (UniProt Q15582): the log2 fold change was -0.048.

As to SLC27A4 (UniProt Q6P1M0), the log2 fold change was -0.027.

Regarding TBP (UniProt P20226), the log2 fold change was 0.144.

Take SPAG9 isoform 4 (UniProt O60271): the log2 fold change was 0.028.

For the target TAMM41 isoform 3 (UniProt Q96BW9), the log2 fold change is -0.06.

For THADA (UniProt Q6YHU6), the log2 fold change was -0.027.

As to ST6GAL1 (UniProt P15907), the log2 fold change was -0.018.

As for TFAM (UniProt Q00059), the log2 fold change was 0.108.

Consider TARBP1 (UniProt Q13395), for which the log2 fold change was -0.073.

For the target SPAST (UniProt Q9UBP0), the log2 fold change is -0.016.

With SLC27A2 (UniProt O14975), the log2 fold change was 0.011.

With TEX30 (UniProt Q5JUR7), the log2 fold change was 0.12.

STIM1 (UniProt Q13586): the log2 fold change was -0.014.

On to SNRPB2 (UniProt P08579), for which the log2 fold change was 0.07.

Take SRSF4 (UniProt Q08170): the log2 fold change is 0.073.

SPCS2 (UniProt Q15005): the log2 fold change was -0.061.

On to SMG1 (UniProt Q96Q15), for which the log2 fold change is 0.02.

Regarding SREK1 isoform 2 (UniProt Q8WXA9), the log2 fold change was -0.037.

For the target SYNE2 isoform 2 (UniProt Q8WXH0), the log2 fold change is -0.004.

As to SULT1A1 (UniProt P50225), the log2 fold change was -0.06.

Consider SSRP1 (UniProt Q08945), for which the log2 fold change was -0.051.

As to SLC4A2 (UniProt P04920), the log2 fold change was -0.038.

SRSF7 (UniProt Q16629): the log2 fold change is 0.209.

As to STARD7 (UniProt Q9NQZ5), the log2 fold change is 0.063.

For the target STXBP5 (UniProt Q5T5C0), the log2 fold change is -0.04.

For SLC25A4 (UniProt P12235), the log2 fold change is -0.049.

STARD3NL (UniProt O95772): the log2 fold change was 0.

As for SSB (UniProt P05455), the log2 fold change is 0.007.
